The source made the active and inactive calls.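 How the source made its calls: active means fitted half-maximal concentration AC50 at or below ten times the highest valid tested dose, with signal falling as DNA is displaced (actives reach about 34 µM in these data); inconclusive means flat fit at moderate signal loss, or poor fit quality; inactive means the rest, including signal rising instead of falling.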
assay: acridine orange-DNA binding displacement – biochemical, fluorescence polarization, cherry-picked samples, set 2, artefact control for KSHV LANA DNA-binding inhibitor project, dose response (AID 504727); conditions: series mostly up to 35 µM; activity change, negative = DNA displacement: at the top concentration;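 on activity change, negative = DNA displacement: 0% = median of neutral control wells and -100% = mitoxantrone positive control wells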

Structure (SMILES)	activity change, negative = DNA displacement	AC50
Cc1ccc(S(=O)(=O)/N=C/c2ccc(N(C)C)cc2)cc1	1.03% (inactive)	–
Cc1noc(C)c1CSCC(=O)Nc1nc2c(F)cc(F)cc2s1	7.28% (inactive)	–
CN(c1ccc(OCC(=O)OCC(=O)c2c(N)n(C)c(=O)n(C)c2=O)cc1)S(=O)(=O)c1ccc2ccccc2c1	7.45% (inactive)	–
CC(C)c1ccc(NC(=O)Cn2c(=O)oc3cccnc32)cc1	1.86% (inactive)	–
CC(C)=C1C2C=CC1C(C(=O)Nc1cc(C)ccc1C)C2C(=O)O (stereo not drawn)	1.34% (inactive)	–
N#CC1=C(N)Oc2ccc3ccc(O)cc3c2C1c1ccsc1 (stereo not drawn)	4.01% (inactive)	–
COc1ccc(-c2cc(C(F)(F)F)n3ncc(C(=O)N4CCCCC4c4cccnc4)c3n2)cc1 (stereo not drawn)	5.21% (inactive)	–
NS(=O)(=O)c1ccc(N=Nc2c[nH]c(=O)c(O)c2)cc1	–	15.8 µM (active)
CCC(Sc1ncccc1C(=O)O)C(=O)N1CCCC1 (stereo not drawn)	6.54% (inactive)	–
CN(N=Nc1ccc([N+](=O)[O-])cc1)c1ccccc1	–	11 µM (active)
Cc1cccc(C)c1NC(=O)CSc1nnc(-c2ccco2)c(-c2ccco2)n1	-6.38% (inactive)	–
COc1ccc(OC)c(-c2c3cc(O)c(=O)cc-3oc3cc(O)c(O)cc23)c1	–	1.62 µM (active)
CCn1c(CN2CCCCC2)nc2cc(S(=O)(=O)N3CCCCC3)ccc21	7.06% (inactive)	–
Cc1ccc(NS(=O)(=O)c2ccc(C(=O)NCCCN3CCCC3=O)cc2)cc1	2.52% (inactive)	–
Cc1cc(S(=O)(=O)NC2CCN(Cc3ccccc3)CC2)c(C)cc1Cl	5.78% (inactive)	–
COc1cc(SC)ccc1C(=O)OCC(=O)N1CCN(C(C)=O)CC1	0.039% (inactive)	–
COc1cccc2c1C(=O)c1c(O)c3c(c(O)c1C2=O)CC(O)(C(C)=NNC(=O)c1ccc(Cl)c(Cl)c1)CC3OC1CC(N)C(O)C(C)O1 (stereo not drawn)	–	2.05 µM (active)
O=C(O)C1C2C=CC(CC2)C1C(=O)O (stereo not drawn)	0.584% (inactive)	–
O=c1c2cc(O)c(O)cc2oc2cc(O)c(C3OC(CO)C(O)C(O)C3O)c(O)c12 (stereo not drawn)	2.47% (inactive)	–
Cc1cc2nc(SCCN3CCOCC3)[nH]c2cc1C	1.2% (inactive)	–
CN1CCc2c(sc(NC(=O)c3ccc4ccccc4c3)c2C(N)=O)C1	-5.43% (inactive)	–
CSc1ncccc1C(=O)OCCCC(=O)c1ccc(F)cc1	7.76% (inactive)	–
O=C1/C(=C/C=C/c2ccco2)SC(=S)N1NS(=O)(=O)c1ccccc1	7.94% (inactive)	–

Source: PubChem BioAssay AID504727 (Broad Institute, 2011)
